ChEMBL document CHEMBL1961873, “Compounds: GSK PKIS; Assays: Nanosyn kinase panel” (2012)

Columns and labels:
[1] = target: Fibroblast growth factor receptor 4 (Homo sapiens) (UniProt P22455); conditions: at 1 µM;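 note: reported figure is the averaged percent inhibition of FGFR4, from the GSK PKIS kinase screening panel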
[2] = target: Tyrosine-protein kinase Fgr (Homo sapiens) (UniProt P09769); conditions: at 0.1 µM
[3] = target: Tyrosine-protein kinase Fgr (Homo sapiens) (UniProt P09769); conditions: at 1 µM
[4] = target: Vascular endothelial growth factor receptor 1 (Homo sapiens) (UniProt P17948); conditions: at 0.1 µM
[5] = target: Vascular endothelial growth factor receptor 1 (Homo sapiens) (UniProt P17948); conditions: at 1 µM
[6] = target: Receptor-type tyrosine-protein kinase FLT3 (Homo sapiens) (UniProt P36888); conditions: at 0.1 µM
[7] = target: Receptor-type tyrosine-protein kinase FLT3 (Homo sapiens) (UniProt P36888); conditions: at 1 µM
[8] = system: T1, Receptor-type tyrosine-protein kinase FLT3 (Homo sapiens), P36888 [D835Y]; conditions: at 0.1 µM
T1 sequence (whole entry): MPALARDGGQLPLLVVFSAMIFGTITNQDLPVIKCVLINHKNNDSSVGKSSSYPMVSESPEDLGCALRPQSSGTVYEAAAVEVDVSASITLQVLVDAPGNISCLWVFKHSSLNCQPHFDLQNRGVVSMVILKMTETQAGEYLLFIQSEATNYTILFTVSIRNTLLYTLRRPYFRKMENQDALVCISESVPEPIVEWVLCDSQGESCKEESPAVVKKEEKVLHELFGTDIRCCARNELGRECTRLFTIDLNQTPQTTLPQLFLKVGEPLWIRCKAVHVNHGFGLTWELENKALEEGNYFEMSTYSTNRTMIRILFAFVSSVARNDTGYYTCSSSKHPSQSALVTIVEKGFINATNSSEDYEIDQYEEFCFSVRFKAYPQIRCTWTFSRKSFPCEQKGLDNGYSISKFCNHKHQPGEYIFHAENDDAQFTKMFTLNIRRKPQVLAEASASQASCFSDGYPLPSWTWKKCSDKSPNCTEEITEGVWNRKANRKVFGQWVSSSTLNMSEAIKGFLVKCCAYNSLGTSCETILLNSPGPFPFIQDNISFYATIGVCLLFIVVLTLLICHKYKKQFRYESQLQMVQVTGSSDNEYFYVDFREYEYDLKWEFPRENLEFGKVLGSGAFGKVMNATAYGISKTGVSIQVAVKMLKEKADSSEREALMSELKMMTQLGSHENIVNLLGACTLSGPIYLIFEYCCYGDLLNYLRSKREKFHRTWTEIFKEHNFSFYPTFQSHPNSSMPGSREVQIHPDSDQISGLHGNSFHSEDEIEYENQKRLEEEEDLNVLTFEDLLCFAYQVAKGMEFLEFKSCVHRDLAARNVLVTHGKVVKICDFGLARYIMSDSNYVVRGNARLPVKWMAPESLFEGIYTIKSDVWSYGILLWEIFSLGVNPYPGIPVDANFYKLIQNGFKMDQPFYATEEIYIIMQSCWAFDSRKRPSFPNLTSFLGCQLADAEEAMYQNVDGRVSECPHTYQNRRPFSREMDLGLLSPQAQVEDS

[9] = target: Non-receptor tyrosine-protein kinase TYK2 (Homo sapiens) (UniProt P29597); conditions: at 1 µM;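 note: values are mean percent inhibition of TYK2 kinase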
[10] = target: T2, Tyrosine-protein kinase receptor TYRO3 (Homo sapiens) (UniProt Q06418); conditions: at 0.1 µM;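 note: reported percentages are averaged inhibition values of TYRO3 kinase activity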
T2 sequence (whole entry): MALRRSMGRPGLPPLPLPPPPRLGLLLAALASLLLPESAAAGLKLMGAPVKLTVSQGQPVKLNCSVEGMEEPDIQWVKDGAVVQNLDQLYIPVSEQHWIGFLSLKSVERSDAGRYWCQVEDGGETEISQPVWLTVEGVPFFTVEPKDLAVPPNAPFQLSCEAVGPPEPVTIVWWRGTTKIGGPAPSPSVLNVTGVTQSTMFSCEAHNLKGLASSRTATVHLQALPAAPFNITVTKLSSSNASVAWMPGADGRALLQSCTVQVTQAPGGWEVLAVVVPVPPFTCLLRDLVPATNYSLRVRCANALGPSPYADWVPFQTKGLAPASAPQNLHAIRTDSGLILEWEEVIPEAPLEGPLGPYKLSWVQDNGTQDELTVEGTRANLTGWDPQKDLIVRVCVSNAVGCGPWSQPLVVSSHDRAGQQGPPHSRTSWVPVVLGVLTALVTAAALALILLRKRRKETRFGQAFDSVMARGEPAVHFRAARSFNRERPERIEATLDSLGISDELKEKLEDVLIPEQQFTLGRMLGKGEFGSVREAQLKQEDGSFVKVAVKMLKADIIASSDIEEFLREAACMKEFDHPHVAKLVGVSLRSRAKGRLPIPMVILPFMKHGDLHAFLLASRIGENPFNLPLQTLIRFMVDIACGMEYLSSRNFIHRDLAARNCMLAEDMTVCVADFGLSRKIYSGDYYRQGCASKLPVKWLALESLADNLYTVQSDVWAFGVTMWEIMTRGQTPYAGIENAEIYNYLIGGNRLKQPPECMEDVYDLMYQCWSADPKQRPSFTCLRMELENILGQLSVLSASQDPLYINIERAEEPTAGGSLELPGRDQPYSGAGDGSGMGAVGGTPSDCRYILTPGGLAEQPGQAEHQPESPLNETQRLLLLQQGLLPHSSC

Chain of Vascular endothelial growth factor receptor 1 (Homo sapiens) (P17948 whole entry): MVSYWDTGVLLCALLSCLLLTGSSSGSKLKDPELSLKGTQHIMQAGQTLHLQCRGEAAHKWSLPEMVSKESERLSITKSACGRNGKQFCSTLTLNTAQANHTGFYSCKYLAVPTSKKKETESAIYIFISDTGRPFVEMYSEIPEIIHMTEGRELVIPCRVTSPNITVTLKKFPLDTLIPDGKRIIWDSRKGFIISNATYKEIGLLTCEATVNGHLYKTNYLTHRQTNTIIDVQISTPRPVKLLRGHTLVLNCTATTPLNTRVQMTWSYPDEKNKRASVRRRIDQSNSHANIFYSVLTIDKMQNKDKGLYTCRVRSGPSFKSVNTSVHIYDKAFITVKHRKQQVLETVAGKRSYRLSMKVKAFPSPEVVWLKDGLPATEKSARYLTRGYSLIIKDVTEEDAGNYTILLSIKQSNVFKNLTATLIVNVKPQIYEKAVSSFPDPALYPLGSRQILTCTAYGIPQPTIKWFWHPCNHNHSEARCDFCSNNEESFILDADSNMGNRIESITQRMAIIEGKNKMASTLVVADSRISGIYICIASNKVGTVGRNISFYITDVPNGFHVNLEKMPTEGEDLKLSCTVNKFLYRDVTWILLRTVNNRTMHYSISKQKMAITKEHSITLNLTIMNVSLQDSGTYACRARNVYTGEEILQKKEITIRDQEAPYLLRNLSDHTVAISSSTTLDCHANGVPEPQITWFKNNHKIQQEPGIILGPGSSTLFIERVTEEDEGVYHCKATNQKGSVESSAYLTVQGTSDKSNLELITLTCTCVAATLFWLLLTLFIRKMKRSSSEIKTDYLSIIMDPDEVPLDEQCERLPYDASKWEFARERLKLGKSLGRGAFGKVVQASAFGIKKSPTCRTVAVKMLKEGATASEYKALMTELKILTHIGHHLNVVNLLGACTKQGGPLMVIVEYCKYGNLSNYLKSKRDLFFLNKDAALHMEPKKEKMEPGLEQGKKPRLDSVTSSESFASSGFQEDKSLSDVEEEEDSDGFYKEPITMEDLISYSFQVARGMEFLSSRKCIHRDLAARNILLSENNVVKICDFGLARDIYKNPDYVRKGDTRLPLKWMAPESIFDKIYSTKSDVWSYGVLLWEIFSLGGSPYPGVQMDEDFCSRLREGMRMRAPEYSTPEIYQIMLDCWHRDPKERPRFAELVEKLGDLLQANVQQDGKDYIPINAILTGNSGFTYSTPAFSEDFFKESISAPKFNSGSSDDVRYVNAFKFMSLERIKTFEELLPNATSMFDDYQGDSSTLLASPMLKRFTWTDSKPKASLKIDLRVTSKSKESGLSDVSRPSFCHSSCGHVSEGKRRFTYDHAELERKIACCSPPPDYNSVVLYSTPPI
Chain of Tyrosine-protein kinase Fgr (Homo sapiens) (P09769 2-529 limits assumed): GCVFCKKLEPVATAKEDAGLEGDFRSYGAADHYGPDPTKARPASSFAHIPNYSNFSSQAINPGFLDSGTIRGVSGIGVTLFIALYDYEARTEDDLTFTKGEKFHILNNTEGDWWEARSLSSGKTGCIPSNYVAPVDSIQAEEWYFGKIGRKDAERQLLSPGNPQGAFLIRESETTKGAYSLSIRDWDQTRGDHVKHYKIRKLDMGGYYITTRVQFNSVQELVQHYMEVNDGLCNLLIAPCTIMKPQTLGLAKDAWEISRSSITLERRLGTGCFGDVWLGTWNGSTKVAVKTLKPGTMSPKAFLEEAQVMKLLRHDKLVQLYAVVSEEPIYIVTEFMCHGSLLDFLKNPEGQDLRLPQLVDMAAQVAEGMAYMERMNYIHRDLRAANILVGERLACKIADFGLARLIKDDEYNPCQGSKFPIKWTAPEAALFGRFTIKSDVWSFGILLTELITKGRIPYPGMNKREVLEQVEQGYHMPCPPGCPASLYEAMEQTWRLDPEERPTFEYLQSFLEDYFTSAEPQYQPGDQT
Chain of Fibroblast growth factor receptor 4 (Homo sapiens) (P22455 22-802 limits assumed): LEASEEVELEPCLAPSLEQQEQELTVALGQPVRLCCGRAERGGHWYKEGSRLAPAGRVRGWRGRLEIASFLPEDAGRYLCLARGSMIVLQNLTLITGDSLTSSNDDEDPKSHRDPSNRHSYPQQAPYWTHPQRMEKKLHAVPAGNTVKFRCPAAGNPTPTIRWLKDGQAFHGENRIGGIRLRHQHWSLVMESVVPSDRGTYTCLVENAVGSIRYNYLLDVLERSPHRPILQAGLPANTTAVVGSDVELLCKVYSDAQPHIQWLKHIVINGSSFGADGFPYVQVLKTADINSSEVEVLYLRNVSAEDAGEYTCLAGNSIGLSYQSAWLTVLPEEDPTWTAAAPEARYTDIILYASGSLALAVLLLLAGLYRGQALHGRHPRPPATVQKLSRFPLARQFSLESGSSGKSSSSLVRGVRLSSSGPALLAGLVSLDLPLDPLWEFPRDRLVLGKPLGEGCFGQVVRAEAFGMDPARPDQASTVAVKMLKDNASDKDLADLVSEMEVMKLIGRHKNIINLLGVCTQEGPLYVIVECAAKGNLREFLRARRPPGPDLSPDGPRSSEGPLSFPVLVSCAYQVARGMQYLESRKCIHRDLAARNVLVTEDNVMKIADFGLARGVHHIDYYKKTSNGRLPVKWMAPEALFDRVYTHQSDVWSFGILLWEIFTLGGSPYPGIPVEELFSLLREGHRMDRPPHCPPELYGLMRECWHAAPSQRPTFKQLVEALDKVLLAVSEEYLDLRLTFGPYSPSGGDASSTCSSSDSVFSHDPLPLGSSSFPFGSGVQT
Chain of Non-receptor tyrosine-protein kinase TYK2 (Homo sapiens) (P29597 whole entry): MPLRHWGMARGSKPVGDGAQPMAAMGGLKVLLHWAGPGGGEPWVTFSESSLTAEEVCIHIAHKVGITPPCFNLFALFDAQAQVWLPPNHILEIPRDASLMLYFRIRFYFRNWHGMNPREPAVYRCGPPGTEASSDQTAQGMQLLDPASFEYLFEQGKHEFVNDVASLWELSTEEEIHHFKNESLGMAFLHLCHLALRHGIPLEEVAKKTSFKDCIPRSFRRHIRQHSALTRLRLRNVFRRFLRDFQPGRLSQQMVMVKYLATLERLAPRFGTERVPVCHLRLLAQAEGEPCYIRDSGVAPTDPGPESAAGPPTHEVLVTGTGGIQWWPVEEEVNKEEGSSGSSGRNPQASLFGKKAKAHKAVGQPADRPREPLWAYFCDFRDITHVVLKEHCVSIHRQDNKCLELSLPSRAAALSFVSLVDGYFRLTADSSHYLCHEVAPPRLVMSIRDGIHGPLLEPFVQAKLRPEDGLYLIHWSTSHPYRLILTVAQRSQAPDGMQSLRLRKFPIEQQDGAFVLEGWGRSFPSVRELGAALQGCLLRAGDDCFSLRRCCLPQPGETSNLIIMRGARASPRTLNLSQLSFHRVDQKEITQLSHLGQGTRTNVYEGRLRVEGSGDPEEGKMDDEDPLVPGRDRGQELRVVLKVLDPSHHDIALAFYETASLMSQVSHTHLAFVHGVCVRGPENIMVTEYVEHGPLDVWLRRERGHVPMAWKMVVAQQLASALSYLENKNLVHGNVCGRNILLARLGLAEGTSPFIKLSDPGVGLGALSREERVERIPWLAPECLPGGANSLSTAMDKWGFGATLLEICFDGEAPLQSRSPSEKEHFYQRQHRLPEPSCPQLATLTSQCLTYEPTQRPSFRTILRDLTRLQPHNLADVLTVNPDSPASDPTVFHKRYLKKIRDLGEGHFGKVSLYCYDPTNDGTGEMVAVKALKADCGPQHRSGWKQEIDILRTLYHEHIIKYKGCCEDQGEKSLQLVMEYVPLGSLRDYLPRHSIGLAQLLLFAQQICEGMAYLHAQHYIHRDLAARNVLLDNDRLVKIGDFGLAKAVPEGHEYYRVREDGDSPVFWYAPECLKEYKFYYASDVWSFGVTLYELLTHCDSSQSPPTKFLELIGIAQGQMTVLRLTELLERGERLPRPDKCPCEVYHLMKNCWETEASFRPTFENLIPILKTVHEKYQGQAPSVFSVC

Row | SMILES | inhibition [1] | inhibition [2] | inhibition [3] | inhibition [4] | inhibition [5] | inhibition [6] | inhibition [7] | inhibition [8] | inhibition [9] | inhibition [10]
1 | CCN(CC)Cc1ccc(Nc2nccc(-c3cnn4ncccc34)n2)cc1 | -3.39% | 2.7% | 11.3% | 3.62% | 16.2% | 7.95% | 47.7% | -3.04% | 11.6% | 4.07%
2 | COc1cc2ncn(-c3cc(OCCc4ccccc4)c(C(N)=O)s3)c2cc1OC | 2% | -0.62% | 7.7% | 1.49% | 4.71% | 0.81% | 7.46% | 0.74% | -2.99% | 0.78%
3 | CN1CCN(CCCNc2nc3ccc(Oc4ccc(NC(=O)Nc5cc(C(F)(F)F)ccc5F)cc4)cc3[nH]2)CC1 | -0.18% | 1.31% | 8.15% | 12.7% | 40.7% | 15% | 61.2% | -5.77% | 0.88% | 1.94%
4 | O=C(Nc1n[nH]c2nc(-c3ccc(O)cc3)c(Br)cc12)C1CC1 | 3.05% | 7.15% | 21.3% | 2.34% | 17.7% | 5.54% | 25.7% | 4.14% | 17.6% | 10.4%
5 | CNC(=O)c1cncc(/C=C/c2c(C)cccc2C)c1 | -4.47% | 6.6% | 29.6% | 1.75% | 1.51% | -1.59% | 1.3% | 3.49% | 0.52% | 0.85%
6 | COc1cccc(-n2cnc3c(N/N=C/c4ccncc4)ncnc32)c1 | -3.96% | 6.79% | 19% | -1.12% | 1.4% | 0.88% | 6.95% | 7.7% | 3.46% | 1.07%
7 | CN(C)CCOc1ccc(-c2cc(-c3ccc4c(c3)CCC4=NO)c(-c3ccncc3)o2)cc1 | -1.71% | 1.5% | 7.33% | -0.18% | -0.16% | -0.73% | -1.89% | -7.59% | 0.1% | -0.87%
8 | O=C(Nc1ccc(Oc2ccc3[nH]c(NC(=O)c4ccccc4)nc3c2)cc1)Nc1cc(C(F)(F)F)ccc1F | 0.83% | 9.57% | 7.53% | 5.53% | 39.3% | 6.63% | 53.4% | -0.18% | -0.97% | 2.33%
9 | NCc1ccc(-n2c(-c3nonc3N)nc3cnccc32)cc1 | 0.49% | 1.73% | 3.12% | 1.08% | 1.4% | 1.23% | 3.45% | -4.05% | -2.73% | 1.87%
10 | O=C(Nc1n[nH]c2cc(-c3cc(F)ccc3F)ccc12)C1CC1 | 0.78% | 3.33% | 7.71% | 0.6% | 1.91% | 1.12% | 4.67% | -5.43% | -2.35% | 3.8%
11 | COc1ccc2cc(-c3c(-c4ccncc4)nc(-c4ccc(S(C)(=O)=O)cc4C)n3C)ccc2c1 | 2.96% | 3.77% | 4.62% | 0.91% | 2.09% | 1.65% | 1% | -1.54% | -1.13% | 2.19%
12 | COc1cc(Nc2ncc3c(C)nc(-c4cccc(Oc5ccccc5)c4)n3n2)cc(OC)c1OC | 1.97% | 0.02% | 4.22% | 0.68% | 2.1% | 3.86% | 28.5% | 3.72% | -3.18% | 2%
13 | COc1ccc(-c2ccc3c(NC(=O)C4CC4)n[nH]c3n2)cc1 | 0.39% | 3.05% | 6.74% | -0.58% | 0.09% | 0.61% | 3.42% | -3.58% | -0.42% | 2.92%
14 | CN(c1ccc(NC(=O)Nc2c(Cl)cccc2Cl)cc1)c1ccnc(Nc2cccc(CS(C)(=O)=O)c2)n1 | 2.06% | 24.3% | 51.9% | 38.5% | 51% | 78.2% | 84.9% | 28.2% | 1.51% | 4.61%
15 | NS(=O)(=O)c1ccc(Nc2cc(-c3ccc(O)c(F)c3)n[nH]2)cc1 | 0.53% | 0.78% | 13.7% | 2.34% | 14.3% | 33.7% | 79.4% | 5.5% | 5.71% | 8.31%
16 | COc1ccc2cc(-c3c(-c4ccncc4)nc(-c4ccc([S+](C)[O-])cc4C)n3C)ccc2c1 (stereo not drawn) | 2.85% | 0.53% | 4.65% | 0.86% | 5.84% | -0.09% | -1% | 0.23% | 0.94% | 0.37%
17 | CS(=O)(=O)CCNCc1cc(-c2cc3c(Nc4ccc(OCc5cccc(F)c5)c(Cl)c4)ncnc3s2)cs1 | 1.36% | 2.51% | 4.32% | 0.1% | 0.78% | 2.69% | 6.93% | -4.23% | -4% | 2.21%
18 | Fc1ccc(-c2ncn(C3CCNCC3)c2-c2ccnc(Oc3ccc(Oc4ccccc4)cc3)n2)cc1 | 3.31% | -0.13% | 4.83% | -0.48% | 3.29% | 2.97% | 1.85% | -3.32% | -3.59% | 1.47%
19 | COC(=O)Nc1nc2ccc(Sc3ccc(NC(=O)Nc4cc(C(F)(F)F)ccc4F)cc3)cc2[nH]1 | -0.24% | 1.66% | 3.71% | 4.5% | 37.7% | 4.87% | 32.6% |  | 0.01% | 1.03%
20 | Fc1ccc(-c2ncn(C3CCNCC3)c2-c2ccnc(Oc3ccc(F)c(F)c3)n2)cc1 | -4.24% | 2.76% | 3.69% | 0.45% | 4.56% | -1.09% | 4.18% | -2.41% | -5.44% | 1.82%
21 | COc1cc(C)c(N(C)C(=O)CN(C)C)cc1Nc1nc(Nc2cccc(F)c2C(N)=O)c2cc[nH]c2n1 | -2.22% | 0.53% | 2% | -0.09% | 1.09% | 1.42% | 2.03% | 0.68% | -1.64% | 1.86%
22 | CCC(=O)Nc1ccc(C)c(-c2ccc(C(=O)NCC3CC3)cc2)c1 | 1% | 1.7% | 4.31% | 0.67% | 4.22% | 3.07% | 3.74% |  | -0.87% | 2.6%
23 | O=C1NC(=O)C(c2cccc(Cl)c2)=C1Nc1ccc(Cl)c(C(=O)O)c1 | 1.23% | 5.15% | 1.19% | 2.61% | 7.03% | 3.91% | 0.25% | -6.52% | -1.23% | 1.77%
24 | O=C1Nc2ccccc2/C1=C/Nc1ccc(-n2cncn2)cc1 | 2.81% | 4.93% | 12.8% | 4.03% | 24.1% | 12.5% | 53.7% | 16.4% | 12.3% | 3.19%
25 | Clc1ccc(CNc2nccc(-c3cnn4ncccc34)n2)cc1 | 1.27% | 3.59% | 4% | -1.24% | 6.44% | 1.16% | 1.79% | 2.77% | 1.83% | 1.5%
26 | N#Cc1ccc(Oc2nccc(-c3c(-c4ccc(F)cc4)ncn3C3CCNCC3)n2)cc1 | -0.84% | 3.69% | 6.62% | -0.44% | -0.67% | -0.97% | 3.98% | -7.02% | -0.38% | 2.69%
27 | COc1cc2ncn(-c3cc(OCc4ccccc4C(F)(F)F)c(C(C)=O)s3)c2cc1OC | 0.4% | 3.6% | 6.26% | 1.7% | 1.67% | 1.77% | 5.32% | 1.44% | -0.07% | 1.52%
28 | NC(=O)c1cc(-c2ccncc2)cc(-c2ccccc2)c1N | 1.49% | 6.05% | 27% | 1.74% | 5.65% | -1.2% | 4.55% | -0.35% | -2.55% | 2.62%
